Read-out in test [1]: Interferon-gamma inducible Protein 10 (IP10), CXCL10 (gene 3627)
Put plainly: BSK_hDFCGF_IP10: BioMAP Diversity Plus: hDFCGF Assay for Interferon-gamma inducible Protein 10 (IP10) Biomarker Activity (AID 2283053). As to conditions: primary human foreskin fibroblasts; actives raise or lower the signal. A digest of the protocol: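 Primary human foreskin fibroblasts exposed to chemicals for 24 h. IP-10 measured by ELISA; changes fitted bidirectionally against DMSO baseline.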

Read-out in test [2]: Urokinase-type plasminogen activator receptor (uPAR), PLAUR (gene 5329)
Put plainly: BSK_CASM3C_uPAR: BioMAP Diversity Plus: CASM3C Assay for Urokinase-type plasminogen activator receptor (uPAR) Biomarker Activity (AID 2283054).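 Further: cell-surface uPAR protein level quantified by ELISA.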 As to conditions: primary human coronary artery smooth muscle cells; actives raise or lower the signal.

Read-out in test [3]: Vascular cell adhesion molecule 1 (VCAM1), VCAM1 (gene 7412)
Put plainly: BSK_CASM3C_VCAM1: BioMAP Diversity Plus: CASM3C Assay for Vascular cell adhesion molecule 1 (VCAM1) Biomarker Activity (AID 2283055).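 Further: VCAM-1 protein level quantified by ELISA on the cells.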 As to conditions: primary human coronary artery smooth muscle cells; actives raise or lower the signal.

Read-out in test [4]: Collagen III, COL3A1 (gene 1281)
Put plainly: BSK_hDFCGF_CollagenIII: BioMAP Diversity Plus: hDFCGF Assay for Collagen III Biomarker Activity (AID 2283056). As to conditions: primary human foreskin fibroblasts; actives raise or lower the signal. Put shortly: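 Cells: human foreskin fibroblasts, primary. Dosing followed by 24 h incubation, then ELISA for collagen III. Both increases and decreases scored relative to DMSO.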

Read-out in test [5]: Epidermal growth factor receptor (EGFR), EGFR (gene 1956)
Put plainly: BSK_hDFCGF_EGFR: BioMAP Diversity Plus: hDFCGF Assay for Epidermal growth factor receptor (EGFR) Biomarker Activity (AID 2283057). As to conditions: primary human foreskin fibroblasts; actives raise or lower the signal. Put shortly: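 Primary human foreskin fibroblasts (hDFCGF system), sampled 24 h after dosing; EGFR quantified by ELISA. Bidirectional fit relative to DMSO baseline; SRB total-protein staining in parallel cultures for cytotoxicity.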

Read-out in test [6]: Interleukin-8 (IL8), CXCL8 (gene 3576)
Put plainly: BSK_hDFCGF_IL8: BioMAP Diversity Plus: hDFCGF Assay for Interleukin-8 (IL8) Biomarker Activity (AID 2283058). As to conditions: primary human foreskin fibroblasts; actives raise or lower the signal. A digest of the protocol: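 IL-8 levels from compound-treated primary human fibroblasts were read by ELISA at 24 h, with DMSO serving as baseline for bidirectional fitting.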

Test [7] in a line: BSK_hDFCGF_Proliferation: Cell Proliferation Assessment in the BioMAP Diversity Plus: hDFCGF Assay (AID 2283059).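 Further: curves fitted for both rise and fall of signal versus DMSO baseline.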 As to conditions: primary human foreskin fibroblasts. Put shortly: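 Primary human foreskin fibroblasts, sub-confluent; […]; 10% TCA fix, 0.1% SRB stain, A560 total protein. Gain/loss fitted bidirectionally vs DMSO control.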
Read-out in test [8]: Macrophage colony-stimulating factor (MCSF), CSF1 (gene 1435)
Put plainly: BSK_hDFCGF_MCSF: BioMAP Diversity Plus: hDFCGF Assay for Macrophage colony-stimulating factor (MCSF) Biomarker Activity (AID 2283060). As to conditions: primary human foreskin fibroblasts; actives raise or lower the signal. A digest of the protocol:
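M-CSF levels, determined by ELISA, are taken at 24 h after dosing human skin fibroblasts. Responses in either direction are fitted with DMSO serving as the baseline.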

A short description of test [9]: BSK_hDFCGF_SRB: Viability Assessment in the BioMAP Diversity Plus: hDFCGF Assay (AID 2283061).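 Further: cells exposed to compound for 24 h before the read.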 As to conditions: primary human foreskin fibroblasts. A digest of the protocol: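 Cells were dosed with test chemical, cultured 24 h, fixed with 10% TCA, then stained with 0.1% SRB and read at 560 nm. The fibroblasts were human foreskin primary cells, and DMSO served as baseline.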

Read-out in test [10]: TIMP metallopeptidase inhibitor 1 (TIMP1), TIMP1 (gene 7076)
Put plainly: BSK_hDFCGF_TIMP1: BioMAP Diversity Plus: hDFCGF Assay for TIMP metallopeptidase inhibitor 1 (TIMP1) Biomarker Activity (AID 2283062). As to conditions: primary human foreskin fibroblasts; actives raise or lower the signal. Put shortly:
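Fibroblasts from human foreskin are treated with test chemical and harvested at 24 h. TIMP-1 is quantified by ELISA, and gain or loss of signal is scored against DMSO.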

Read-out in test [11]: Monokine induced gamma interferon (MIG), CXCL9 (gene 4283)
Put plainly: BSK_hDFCGF_MIG: BioMAP Diversity Plus: hDFCGF Assay for Monokine induced gamma interferon (MIG) Biomarker Activity (AID 2283063). As to conditions: primary human foreskin fibroblasts; actives raise or lower the signal. Put shortly: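 MIG signal, determined by ELISA, reflects 24 h chemical exposure of human skin primary fibroblasts. DMSO serves as negative control and baseline.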

Read-out in test [12]: Matrix Metallopeptidase 1 (MMP1), MMP1 (gene 4312)
Put plainly: BSK_hDFCGF_MMP1: BioMAP Diversity Plus: hDFCGF Assay for Matrix Metallopeptidase 1 (MMP1) Biomarker Activity (AID 2283064). As to conditions: primary human foreskin fibroblasts; actives raise or lower the signal. Put shortly:
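Primary human foreskin fibroblasts in the hDFCGF system were dosed with test chemical, and MMP1 was measured by ELISA 24 h later. Values come from bidirectional curve fitting against the DMSO baseline.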

Read-out in test [13]: Plasminogen activator inhibitor-1 (PAI1), SERPINE1 (gene 5054)
Put plainly: BSK_hDFCGF_PAI1: BioMAP Diversity Plus: hDFCGF Assay for Plasminogen activator inhibitor-1 (PAI1) Biomarker Activity (AID 2283066). As to conditions: primary human foreskin fibroblasts; actives raise or lower the signal. A digest of the protocol:
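Human foreskin fibroblast primary cells, 24 h chemical exposure; PAI-1 measured by ELISA. Bidirectional fitting relative to DMSO; parallel cultures stained with SRB for total protein to flag overt cytotoxicity.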

Read-out in test [14]: Intercellular Adhesion Molecule 1 (ICAM1), ICAM1 (gene 3383)
Put plainly: BSK_KF3CT_ICAM1: BioMAP Diversity Plus: KF3CT Assay for Intercellular Adhesion Molecule 1 (ICAM1) Biomarker Activity (AID 2283067). As to conditions: primary human keratinocytes with fibroblasts; actives raise or lower the signal. Put shortly:
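Dose the keratinocyte/fibroblast co-culture, wait 24 h, measure ICAM-1 by ELISA, then fit increases or decreases against DMSO. Cytotoxicity is checked in parallel cultures by SRB total-protein staining.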

Read-out in test [15]: Interferon-gamma inducible Protein 10 (IP10), CXCL10 (gene 3627)
Put plainly: BSK_KF3CT_IP10: BioMAP Diversity Plus: KF3CT Assay for Interferon-gamma inducible Protein 10 (IP10) Biomarker Activity (AID 2283068). As to conditions: primary human keratinocytes with fibroblasts; actives raise or lower the signal. A digest of the protocol:
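In a primary skin co-culture of keratinocytes and fibroblasts, IP-10 is quantified by ELISA at 24 h after dosing. SRB staining of parallel wells monitors overt toxicity. Curves are fitted both directions against DMSO.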

Test [16] is described as follows: BSK_KF3CT_SRB: Viability Assessment in the BioMAP Diversity Plus: KF3CT Assay (AID 2283069).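 Further: total protein by sulforhodamine B staining as a cytotoxicity measure.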 As to conditions: primary human keratinocytes with fibroblasts. A digest of the protocol: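 Human primary keratinocyte plus foreskin fibroblast co-culture exposed to chemicals for 24 h. Total protein measured by 0.1% sulforhodamine B staining after 10% TCA fixation, read at 560 nm; bidirectional fitting versus DMSO baseline.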

Read-out in test [17]: Interleukin-1 alpha (IL1a), IL1A (gene 3552)
Put plainly: BSK_KF3CT_IL1a: BioMAP Diversity Plus: KF3CT Assay for Interleukin-1 alpha (IL1a) Biomarker Activity (AID 2283070). As to conditions: primary human keratinocytes with fibroblasts; actives raise or lower the signal. Put shortly: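 Human keratinocyte plus foreskin fibroblast primary co-culture, sampled 24 h after chemical dosing. IL-1a measured by ELISA; responses fitted bidirectionally against DMSO baseline (negative control), so gain or loss of signal both count.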

Read-out in test [18]: TIMP metallopeptidase inhibitor 2 (TIMP2), TIMP2 (gene 7077)
Put plainly: BSK_KF3CT_TIMP2: BioMAP Diversity Plus: KF3CT Assay for TIMP metallopeptidase inhibitor 2 (TIMP2) Biomarker Activity (AID 2283071). As to conditions: primary human keratinocytes with fibroblasts; actives raise or lower the signal. Put shortly:
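Co-culture of human primary keratinocytes and foreskin fibroblasts, measured 24 h after chemical dosing. TIMP-2 quantified by ELISA and fitted in both directions relative to DMSO. Cytotoxicity checked in parallel cultures by SRB total-protein staining.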

Read-out in test [19]: Transforming growth factor beta 1 (TGFb1), TGFB1 (gene 7040)
Put plainly: BSK_KF3CT_TGFb1: BioMAP Diversity Plus: KF3CT Assay for Transforming growth factor beta 1 (TGFb1) Biomarker Activity (AID 2283072). As to conditions: primary human keratinocytes with fibroblasts; actives raise or lower the signal. A digest of the protocol:
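Human keratinocyte/foreskin fibroblast co-culture; TGF-b1 measured by ELISA 24 h after dosing, fitted bidirectionally versus DMSO. Cytotoxicity checked in parallel cultures by total protein (SRB staining, 560 nm).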

Read-out in test [20]: Vascular cell adhesion molecule 1 (VCAM1), VCAM1 (gene 7412)
Put plainly: BSK_hDFCGF_VCAM1: BioMAP Diversity Plus: hDFCGF Assay for Vascular cell adhesion molecule 1 (VCAM1) Biomarker Activity (AID 2283065). As to conditions: primary human foreskin fibroblasts; actives raise or lower the signal. Put shortly: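 Cells are dosed, cultured for 24 h, then VCAM-1 is quantified by ELISA; signal increases and decreases are both fitted relative to DMSO.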

Our source for the outcome and AC50 values is PubChem BioAssay (EPA / NIEHS).

For orientation: AC50 means the midpoint of the concentration-response curve, whichever way the signal moves.

More than one record can exist for a structure, and the calls need not agree. Activity calls are given as the source filed them. How the source made its calls: active means hit-call score of the fitted dose curve at least 0.9, where 1 is the maximum; inactive means score below 0.9.

`Cc1ccc(OP(=O)(Oc2ccc(C)cc2C)Oc2ccc(C)cc2C)c(C)c1`: the outcome in test [1], in test [2], in test [3], in test [4], in test [6] and in test [10] was inactive. In addition, the result in [11], in [14], in test [15], in test [16], in test [17] and in test [18] was inactive. In test [19], the outcome was inactive. For the same molecule, the AC50 in test [5] is 3.88 µM (active); in test [7], 4.72 µM (active); in test [8], 5.48 µM (active); in [9] it was 4.22 µM (active); in test [12], 10.3 µM (active); in [13] it was 0.445 µM (active).
As for `Cc1c([N+](=O)[O-])c(C)c([N+](=O)[O-])c(C(C)(C)C)c1[N+](=O)[O-]`, the outcome in test [1], in test [2], in [3], in test [4], in test [5] and in [6] was inactive. For the same molecule, the result in [8], in [9], in test [10], in test [11], in test [12] and in test [16] was inactive. Moreover, the outcome in test [17], in test [18] and in test [19] was inactive. The values for the AC50 in [7], in [13] and in [15] were 31.4 µM (active), 29.5 µM (active) and 32.4 µM (active), respectively.
On to `Cc1ccccc1OP(=O)(Oc1ccccc1C)Oc1ccccc1C`, for which the AC50 was 11.2 µM (active) in test [1]; 20 µM (active) in test [2]; 32.4 µM (active) in [3]; 11.8 µM (active) in test [5]; 4.26 µM (active) in [7]; 7.75 µM (active) in test [8]. The AC50 in test [9] is 8.28 µM (active); in test [10] it was 11.7 µM (active); in test [11], 12.8 µM (active); in test [12], 12.7 µM (active); in test [13] it was 6.03 µM (active); in [15], 14.7 µM (active). The figures for the AC50 in test [16], in test [17] and in test [18] were 20 µM (active), 11.3 µM (active) and 5.54 µM (active), respectively. Besides, the outcome in [4], in [6] and in test [19] was inactive.
In the case of `CC1(C)[C@H](C(=O)O[C@H](C#N)c2cccc(Oc3ccccc3)c2)[C@@H]1/C=C(\Cl)C(F)(F)F`, the result in test [1], in test [2], in test [3], in test [4], in test [5] and in test [6] was inactive. For the same molecule, the result in test [7], in test [8], in test [9], in test [10], in test [11] and in test [12] was inactive. In addition, the outcome in test [20], in [13], in test [15], in test [16], in test [17] and in test [18] was inactive. In test [19], the result was inactive. In addition, the AC50 is 9.08 µM (active) in [4], 7.37 µM (active) in test [7], 0.0141 µM (active) in test [12] and 0.525 µM (active) in test [18].
As to `CC(C)(C)c1ccccc1O`, the outcome in test [1], in test [2], in [3], in test [4], in [5] and in test [6] was inactive. The outcome in [7], in test [8], in test [9], in [10], in [11] and in [12] was inactive. The outcome in test [13], in test [15], in test [16], in test [17], in test [18] and in [19] was inactive.
Consider `Cc1ccc2nc3sc(=O)sc3nc2c1`, for which the outcome in test [1], in [3], in test [4], in [5], in test [6] and in test [8] was inactive. Also, the result in test [9], in [10], in [12], in test [13], in test [15] and in test [16] was inactive. The outcome in test [19] was inactive. For the same molecule, the AC50 is 2.14 µM (active) in test [2]; 5 µM (active) in test [7]; 7.3 µM (active) in test [11]; 5 µM (active) in [17]; 2.5 µM (active) in test [18].
